# Results filed as inconclusive are left out. A number with no mark means an inactive call. The source made the active and inactive calls. Calls follow the shape of the dose curve; as a rule, active = well fitted inhibition curve with a large enough effect in the repeat runs; inconclusive = weak or mixed curves; inactive = flat fitted curve, though single readings scatter.
# Biological target: Cytochrome P450 2D6 (Homo sapiens) (UniProt P10635)
# Experiment: Cytochrome P450 family 2 subfamily D member 6 (CYP2D6) small molecule antagonists: luciferase biochemical (cell-free) qHTS assay (AID 1645840); also: nearly all actives have a fitted effect of over 55% in size
# Conditions: P450-Glo CYP2D6 enzyme, luciferin luminescence, 1 h; series mostly up to 57.4 µM; activity change, negative = inhibition: at the top concentration
# Procedure, shortened: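 P450-Glo luminescent screen: recombinant CYP2D6 enzyme–proluciferin substrate mix preincubated with compound 10 min at room temperature, then NADPH regeneration added for 1 h at room temperature. Detection reagent added for 20 min; luciferin light read as relative luminescence units.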
# % is scaled to controls: 0 for no effect and ±100 for the full control effect; potency is read from the fitted curve at half-maximal effect.
# Chain of Cytochrome P450 2D6 (Homo sapiens) (P10635 whole entry, looked up): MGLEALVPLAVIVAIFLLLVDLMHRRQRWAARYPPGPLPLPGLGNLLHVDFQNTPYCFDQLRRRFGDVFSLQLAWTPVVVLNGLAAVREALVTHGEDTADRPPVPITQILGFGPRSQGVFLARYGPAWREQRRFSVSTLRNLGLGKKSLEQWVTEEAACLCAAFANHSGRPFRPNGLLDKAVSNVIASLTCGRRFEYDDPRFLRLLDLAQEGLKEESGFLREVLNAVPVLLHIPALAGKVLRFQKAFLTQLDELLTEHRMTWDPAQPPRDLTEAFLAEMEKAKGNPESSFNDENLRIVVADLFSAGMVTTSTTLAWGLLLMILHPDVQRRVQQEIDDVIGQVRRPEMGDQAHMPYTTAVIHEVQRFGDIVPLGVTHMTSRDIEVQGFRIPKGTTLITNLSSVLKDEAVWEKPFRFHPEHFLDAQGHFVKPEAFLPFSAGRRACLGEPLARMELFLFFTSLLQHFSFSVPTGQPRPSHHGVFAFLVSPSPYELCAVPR
SMILES,Potency,"activity change, negative = inhibition [%]"
COc1ccc(NC(=O)Cn2cc(C(=O)c3cccs3)c3ccccc32)cc1,2.68 µM (active),
COc1ccc2c(c1)CCc1sc(NC(=O)c3cccc(Br)c3)nc1-2,,-5.53
CCN(CC)S(=O)(=O)c1ccc2c(c1)nc(CN(C)C(=O)Nc1cccc(Cl)c1)n2C,26.8 µM (active),
O=C(O)c1ccc(Cc2c(-c3cccc(-c4ccccc4)c3)[nH]n(-c3nc(C(=O)O)cs3)c2=O)cc1,9.52 µM (active),
Cc1[nH]n2c(=O)cc(-c3ccc(Cl)cc3)nc2c1-c1ccccc1,,2.23
OC[C@H]1O[C@@H]2O[C@H]3[C@H](O)[C@@H](O)[C@@H](O[C@H]4[C@H](O)[C@@H](O)[C@@H](O[C@H]5[C@H](O)[C@@H](O)[C@@H](O[C@H]6[C@H](O)[C@@H](O)[C@@H](O[C@H]7[C@H](O)[C@@H](O)[C@@H](O[C@H]1[C@H](O)[C@@H]2O)O[C@@H]7CO)O[C@@H]6CO)O[C@@H]5CO)O[C@@H]4CO)O[C@@H]3CO,,0.169
COc1ccc(NC(=O)CSc2oc(-c3cccs3)nc2S(=O)(=O)c2ccc(Br)cc2)c(OC)c1,,-16.2
COc1ccc(NC(=O)c2nc(SCc3ccc(F)cc3)ncc2Cl)cc1,,-10.8
CC(=O)C1(O)Cc2c(O)c3c(c(O)c2C(OC2CC(N)C(O)C(C)O2)C1)C(=O)c1ccccc1C3=O (centres undefined),12 µM (active),
CC(C)OCc1cc(CN2CCN(c3ccccc3)CC2)c(O)c2ncccc12,,12.9
COc1ccccc1NC(=O)c1oc2ccccc2c1NC(=O)c1ccccc1C(F)(F)F,,11.6
Cc1ccc(-n2nc3c(N4CCCC(C(=O)NCc5ccccc5C)C4)nnc(C)c3c2C)cc1 (centres undefined),9.52 µM (active),
CC(C)CCn1c(CN2CCN(C(=O)C(C)C)CC2)nc2c1c(=O)n(C)c(=O)n2C,,-0.298
CCOC(=O)c1ccc(NC(=O)c2cc(=O)c3ccc(C)c(C)c3o2)cc1,,-17
Cc1ccc(-n2c(SCc3ccccc3C)nc3[nH]ncc3c2=O)cc1C,12 µM (active),
C[S+](=O)([O-])Nc1ccc(-c2ccc3nc(-c4ccc(OC(F)(F)F)cc4)[nH]c3c2)cc1,,16.5
CN[C@H](CC(C)C)C(=O)N[C@H]1C(=O)N[C@@H](CC(N)=O)C(=O)N[C@H]2C(=O)N[C@H]3C(=O)N[C@H](C(=O)N[C@H](C(=O)O)c4cc(O)cc(O)c4-c4cc3ccc4O)[C@H](O)c3ccc(c(Cl)c3)Oc3cc2cc(c3O[C@@H]2OC(CO)[C@@H](O)[C@H](O)[C@@H]2O[C@H]2C[C@](C)(N)[C@H](O)[C@H](C)O2)Oc2ccc(cc2Cl)[C@H]1O (some centres undefined),,3.2
CNS(=O)(=O)c1ccc(Cc2c(-c3cccc(-c4ccccc4)c3)[nH]n(-c3nc(C(=O)O)cs3)c2=O)cc1,26.8 µM (active),
CCOC(=O)c1csc(-n2nc(-c3ccc(F)c(F)c3)c(Cc3ccc(S(N)(=O)=O)cc3)c2N)n1,,1.94
COc1cc(C(=O)NC(c2ccccc2Cl)c2cc(Cl)c3cccnc3c2O)cc(OC)c1OC (centres undefined),,9.08

SMILES,Potency,"activity change, negative = inhibition [%]"
c1ccc(Cn2c(-c3ccc(OC[C@H](C4CCNCC4)n4c(-c5ccccc5)nc5ccccc54)cc3)nc3ccccc32)cc1,12 µM (active),
Cc1nn(CC(=O)NCCc2ccccc2)c(=O)c2c1sc1ccccc12,12 µM (active),
CCc1ccc(CNC(=O)C2CCCN(c3nnc(C)c4c(C)n(-c5ccccc5)nc34)C2)cc1 (centres undefined),10.7 µM (active),
COc1ccccc1Cn1cc(C(=O)c2ccc(Cl)cc2)c(=O)c2cc3c(cc21)OCCO3,2.68 µM (active),
Cc1ccccc1CNC(=O)CCCn1c(=O)c2cccn2c2cccnc21,8.49 µM (active),
Cc1ccc(NC(=O)Cn2c(=O)n(CCC(=O)NCc3ccc4c(c3)OCO4)c(=O)c3sccc32)c(C)c1,1.69 µM (active),
Cc1ccc(Nc2nc3nonc3nc2Nc2cccc(C(F)(F)F)c2)cc1Cl,9.52 µM (active),
O=C(O)CN(CC(=O)O)Cc1cc2c(-c3ccccc3C(=O)O)c3cc(CN(CC(=O)O)CC(=O)O)c(=O)cc-3oc2cc1O,,7.5
COc1ccc(C(=O)Nc2ccc3oc(-c4ccc(OC)cc4)nc3c2)cc1,,12.4
Cc1onc(-c2c(F)cccc2Cl)c1C(=O)Cl,,9.8
Cc1cc(O)c(Cl)c(C)c1Cl,,-2.58
COc1ccc(Br)c2c1-c1nc(NC(=O)c3cccc(C)c3)sc1C2,,2.02
COc1ccc2c(CNCCc3ccccc3OC)c(C(=O)O)n(Cc3ccc(F)cc3Cl)c2c1,12 µM (active),
COc1ccc(C(=O)NC(c2ccc(Cl)cc2)c2cc(Cl)c3cccnc3c2O)cc1 (centres undefined),,7.87
COCCCNC(=O)C(=O)Nc1c2c(nn1-c1cccc(Cl)c1)CSC2,,10.1
CC1CCCCC1N(Cc1ccccc1)[S+](=O)([O-])c1ccc([S+](=O)([O-])N(C)C)cc1 (centres undefined),,22.3
CN1N=C(N)c2cn([C@@H]3O[C@H](COP(=O)(O)O)[C@@H](O)[C@H]3O)c3ncnc1c23,,-8.56
NC(=O)c1ccc(Cc2c(-c3cccc(-c4ccccc4)c3)[nH]n(-c3nc(C(=O)O)cs3)c2=O)cc1,23.9 µM (active),
C[S+](=O)([O-])Nc1ccc(-c2ccc3nc(-c4cccc(OC(F)(F)F)c4)[nH]c3c2)cc1,,15

# Reference: PubChem BioAssay (NCATS)
